Screening data deposited in PubChem BioAssay by National Center for Advancing Translational Sciences (NCATS).
A selection: hits, their analogues and other compounds. The true share with any hit is near 21%.
HCV inh: inhibitors of hepatitis C virus infection. Huh7.5.1 HCVcc-Cre infection, luciferase reporter, 44 h. Potency, µM (highest dose often 41.8 µM), for the others: top-dose activity change, negative = inhibition, most hits filed as inhibitors. 340,000 tested, 3.4% active; note: potency is the fitted concentration of half-maximal effect; % is set by controls: 0 for no effect and ±100 for the full control effect
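1,000 cells/well; 4 h culture; + compound; + HCVcc-Cre (~0.5 moi); 44 h; luciferase substrate, RT 15 min; read 15 sec.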
Pf growth 48h: P. falciparum growth inhibition at 48 hours (one generation); 310,000 tested, 5.9% active; Potency, µM (top dose mostly 28.7 µM), for inactives: top-dose activity change, negative = inhibition, hits mostly inhibitors; AID 504832; P. falciparum luciferase growth in erythrocytes, 48 h; note: potency is the fitted concentration of half-maximal effect; % is set by controls: 0 for no effect and ±100 for the full control effect
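Luciferase-expressing P. falciparum in infected erythrocytes (2% hematocrit, 0.1% parasitemia final) in RPMI 1640/0.5% Albumax were exposed to compound for 48 hours at 37 C, 5% CO2; growth read as luminescence.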
AMA1 RON2 block: inhibitors of Plasmodium falciparum AMA1-RON2 interaction | AlphaScreen AMA1-biotinylated RON2 peptide binding | Potency, µM (doses to about 58.2 µM), inactives show at the top dose activity change, negative = inhibition, hits mostly inhibitors | 360,000 tested, 0.2% active;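 note: potency is the fitted concentration of half-maximal effect; 0% = vehicle wells and -100% = peptide control; nearly all actives have a fitted effect of over 45% in size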
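AMA1 (3D7) with his tag at 25 nM final met compounds first, then biotinylated RON2 peptide at 25 nM; detection used donor plus acceptor beads, 10 µg/mL apiece, read by AlphaScreen after 30 min at room temperature.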
Cycloheximide cs: counter-screen hit for Shiga toxin inhibitors, cycloheximide; cell reporter, cycloheximide protein synthesis inhibition counterscreen; max response, %; 300,000 tested, 12% active; in the data active = max response mostly above about 13%, no sharp cut-off; inactive = mostly below about 14%; note: read at 38.3 µM for the half of the compounds with a filed dose; 0% is about no effect
Pf growth 96h: inhibits malaria parasite growth, 96 h; AID 504834; Potency, µM (titrated, usually from 28.7 µM), for the others: top-dose activity change, negative = inhibition, hits mostly inhibitors; P. falciparum luciferase reporter growth, 96 h; 320,000 tested, 6.9% active; note: potency is the fitted concentration of half-maximal effect; % is set by controls: 0 for no effect and ±100 for the full control effect
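Compounds incubated with erythrocytes infected by luciferase-expressing P. falciparum (2% hematocrit, 0.05% parasitemia final) for 96 hours, 37 C in 5% CO2. Growth inhibition scored as decreased luciferase luminescence.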
Shiga inhibitor: Shiga toxin inhibition | 290,000 tested, 9.2% active | AID 2315 | Vero cells, Shiga toxin protein synthesis inhibition reporter | inhibition, % at 38.7 µM; in the data active = inhibition mostly above about 28%, no sharp cut-off; inactive = mostly below about 43%; note: 0% is about no effect
The depositor's hits bear a star; ? = inconclusive; · = no result shown; + = active, no number; [ ] = remark or other dose. Unless noted, calls come from the whole dose curve; as a rule, active = well fitted curve in the direction sought with a large enough effect; inconclusive = small, poorly fitted or top-dose-only effect, or another doubt; inactive = no such curve, though single readings can be large; an effect the other way counts as inactive or inconclusive.

SMILES	HCV inh	Pf growth 48h	AMA1 RON2 block	Cycloheximide cs	Pf growth 96h	Shiga inhibitor
COc1ccc2nc(NC(=O)c3c(C)noc3C)sc2c1	?	184%	4%	·	152%	·
COc1cc(/C=C(\C#N)C(=O)NC2CCCCC2)ccc1OCc1ccc(C(=O)O)cc1	5%	6.6µM*	-5%	11	-9%	34
CCn1cc(C(=O)N(C)c2ccc(OC)cc2OC)c2cc(OC)c(OC)cc2c1=O	-2%	-4%	8%	47*	1%	58*
CC(=O)Nc1cccc(-c2ccnc3c2CC(C(=O)NCc2ccc(F)c(F)c2)O3)c1 (stereo unspecified)	·	·	-18%	·	·	·
OCC1(Cc2ccc(Cl)cc2)CCN(CCCc2ccccc2)CC1	13µM*	?	-26%	0	3%	-20
O=C(/C=C/c1cccs1)Nc1sc2c(c1C(=O)O)CCCC2	-5%	20%	-2%	25	29%	30
CCc1ccccc1NC(=O)Nc1ccsc1C(=O)OC	-1%	-12%	-13%	13	275%	28
CCCCOC(=O)C1[C@H]2C(=O)N(Cc3cccs3)C[C@]23C=C[C@H]1O3 (stereo partly specified)	-29%	·	-2%	2	5.2µM*	-13
Cc1cccc(NC(=O)CN2CCN(C(=O)c3ccc(-c4nc5ccccc5s4)o3)CC2)c1C	?	5%	-11%	·	?	·
Cc1cc(NC(=O)CCN2C(=O)C3C4C=CC(C4)C3C2=O)ccc1Br (stereo unspecified)	-1%	9%	4%	23*	0%	52
NC(=O)C1CN(C(=O)c2nn(Cc3ccccc3)c(=O)c3ccccc23)c2ccccc2O1 (stereo unspecified)	-18%	?	-13%	·	?	·
CCOC(=O)C1CCCN(C(=O)c2cc(F)cc(F)c2)CC1 (stereo unspecified)	·	·	-3%	·	·	·
C[C@H]1CC[C@@H]2[C@@H](C)[C@H]3[C@H](C[C@H]4[C@@H]5CC=C6C[C@@H](O[C@@H]7O[C@H](CO)[C@H](O)[C@H](O[C@@H]8O[C@H](CO)[C@@H](O)[C@H](O)[C@H]8O)[C@H]7O[C@@H]7O[C@@H](C)[C@H](O)[C@@H](O)[C@H]7O)CC[C@]6(C)[C@H]5CC[C@]34C)N2C1	?	-3%	12%	-6	-10%	-13
COc1ccccc1C(=O)NC(=O)CSc1nnc(N)s1	3%	-3%	12%	·	-27%	·
Cc1onc(C(=O)NCc2ccccn2)c1[N+](=O)[O-]	16%	28%	94%	2	16%	-2
Cc1nn(C)c(C)c1S(=O)(=O)Nc1ccc2c(c1)OCO2	15%	22%	-2%	15	347%	32
N/C(Cc1ccc(Cl)cc1)=N\OC(=O)CCc1ccccc1	·	·	58%	·	·	·
O=C(Nc1ccc2nc(-c3ccco3)c(-c3ccco3)nc2c1)N1CCCC1	·	·	·	30*	·	62*
CCCCOc1cccc(C(=O)Nc2ccccc2N2CCCC2)c1	13µM*	?	?	-2	?	33
COc1ccc(C(=O)Nc2ccccc2N2CCN(C(=O)C(C)C)CC2)cc1Cl	?	12µM*	14%	-4	-29%	-33
COc1cc(/C=C/C(=O)Nc2ccc(S(=O)(=O)Nc3ncccn3)cc2)ccc1OCC#N	-8%	·	3%	·	·	·
CC1=CCC2C(=O)N(c3ccc4ccccc4n3)C(=O)C2C1 (stereo unspecified)	5%	17%	-2%	9.4*	13%	-33
CCN(CC)S(=O)(=O)c1ccc(N2CCCC2)c(NC(=O)c2nn(C)c(=O)c3ccccc23)c1	?	13µM*	-6%	·	13µM*	·
OC(CNCc1ccccc1)COc1ccccc1 (stereo unspecified)	7%	?	6%	·	25%	·
COc1cc(/C=C2/SC(=S)N(CCC(=O)N3CCN(C)CC3)C2=O)cc(OC)c1OC	·	·	1%	·	·	·
SMILES	HCV inh	Pf growth 48h	AMA1 RON2 block	Cycloheximide cs	Pf growth 96h	Shiga inhibitor
Cc1nc2c(-c3ccc(F)cc3)cnn2c(N)c1-c1ccccc1	14µM*	4%[0.00184 µM]	139%	59*	-52%	140*
Nc1nc(-c2cccs2)c(-c2cccs2)s1	3%	·	-12%	-2	33%	-6
Cc1ccn(C(=O)c2ccc(NC(=O)CC(C)C)cc2)n1	17%	14%	-24%	15*	-11%	35
Cc1cc(C)n(Cc2ccc(NC(=O)c3nn(C)cc3[N+](=O)[O-])cc2)n1	?	-9%	9%	14	·	-24
O=C1CSc2ccc(C(=O)N3CCCCC3)cc2N1	·	·	0%	·	·	·
CC(C)C1COC(c2cccc3ccccc23)=N1 (stereo unspecified)	4%	180%	-4%	76*	274%	136*
CC1=C(CC(=O)c2ccc(Cl)cc2)C(=O)c2ccccc2C1=O	4.5µM*	0.17µM*	12µM*	27*	?	61*
C=CCn1cnc2c(nnn2-c2ccc(C)c(C)c2)c1=O	-15%	126%	-9%	40*	68%	88*
Cc1nc2c(-c3ccc(Cl)cc3)cnn2c2c1CCC2	-19%	394%	65%	35*	129%	68*
COc1cc(/C=C(/C#N)C(=O)Nc2ccccc2)ccc1OCc1ccc(C(=O)O)cc1	-3%	-1%	9%	25	-98%	36
Cc1ccc(S(=O)(=O)N2CCN(C(=O)c3ccc(-n4cncn4)c([N+](=O)[O-])c3)CC2)cc1C	-5%	?	-6%	·	7.4µM*	·
Cc1cc(=S)n(-c2ccccc2)n1C	12%	0%	-3%	16	12%	39*
CCN(CC)S(=O)(=O)c1ccc(NC(=O)c2ccc(Sc3nncn3C)c([N+](=O)[O-])c2)cc1	-13%	12µM*	-9%[2.32 µM]	-2	?	18
Cc1c(OCC(=O)N2CCC(C(=O)O)CC2)ccc2c3c(c(=O)oc12)CCC3	0.32µM*	40%	-6%	1	61%	-4
CCCCC(=O)OCC(=O)[C@]1(O)Cc2c(O)c3c(c(O)c2[C@H](OC2CC(NC(=O)C(F)(F)F)C(O)C(C)O2)C1)C(=O)c1c(OC)cccc1C3=O (stereo partly specified)	·	3.4µM*	·	·	2.4µM*	·
COc1cccc(CNC(=O)c2cc(COc3c(F)cccc3F)on2)c1	2%	7%	6%	29*	-17%	33*
O=[N+]([O-])c1nn(-c2ccc3c(c2)OCCO3)n(O)c1=NC1CCCC1	2.8µM*	·	-4%	32*	0%	42*
Cc1cccc(C)c1NC(=O)CNC(=O)c1ccc(NS(=O)(=O)c2ccc3[nH]c(=O)[nH]c3c2)cc1	14%	2%	-3%	·	0%	·
COC(=O)CCCC1=CC2=CC(=O)C(C)(OC(=O)c3cccs3)C(=O)C2=CN1CCCOC(C)C (stereo unspecified)	2%[8.37 µM]	?	-19%	-1	10%	-4
CCCCCCCCCCCCCCCC(=O)OC(CC(=O)O)C[N+](C)(C)C (stereo unspecified)	8%	1%	2%	·	-12%	·
O=C(NCc1ccccc1)C(c1ccncc1)N(C(=O)c1csnn1)c1cccc(F)c1 (stereo unspecified)	4%	-8%	19%	-1	3%	18
O=C(Cc1cccs1)N1CCN=C1SCc1ccc(Br)cc1	-14%	?	-1%	5	20%	-5
CC(=O)c1sc(Nc2nc3cc4c(cc3s2)OCO4)nc1C	?	102%	-5%	27	?	74*
O=C(OCc1ccccc1)c1ccc(NCc2cc(O)ccc2O)cc1	5µM*	·	-29%	·	·	·
